Records with an inconclusive call do not appear. Entries that show only a call come without a potency. Values without a mark were called inactive. The source made the active and inactive calls. Calls follow the shape of the dose curve; as a rule, active = well fitted inhibition curve with a large enough effect in the repeat runs; inconclusive = weak or mixed curves; inactive = no such curve, though single readings can be large or run the other way.
The compounds below were run against Cytochrome P450 3A4 (Homo sapiens) (UniProt P08684) (assay: Cytochrome P450 Family 3 Subfamily A Member 4 (CYP3A4) small molecule antagonists: luciferase reporter qHTS assay (AID 1671201; also: nearly all actives have a fitted effect of over 50% in size)). Conditions: P450-Glo CYP3A4 enzyme, luciferin luminescence, 1 h; series mostly up to 115 µM.
Cytochrome P450 3A4 (Homo sapiens), sequence (P08684 whole entry, looked up): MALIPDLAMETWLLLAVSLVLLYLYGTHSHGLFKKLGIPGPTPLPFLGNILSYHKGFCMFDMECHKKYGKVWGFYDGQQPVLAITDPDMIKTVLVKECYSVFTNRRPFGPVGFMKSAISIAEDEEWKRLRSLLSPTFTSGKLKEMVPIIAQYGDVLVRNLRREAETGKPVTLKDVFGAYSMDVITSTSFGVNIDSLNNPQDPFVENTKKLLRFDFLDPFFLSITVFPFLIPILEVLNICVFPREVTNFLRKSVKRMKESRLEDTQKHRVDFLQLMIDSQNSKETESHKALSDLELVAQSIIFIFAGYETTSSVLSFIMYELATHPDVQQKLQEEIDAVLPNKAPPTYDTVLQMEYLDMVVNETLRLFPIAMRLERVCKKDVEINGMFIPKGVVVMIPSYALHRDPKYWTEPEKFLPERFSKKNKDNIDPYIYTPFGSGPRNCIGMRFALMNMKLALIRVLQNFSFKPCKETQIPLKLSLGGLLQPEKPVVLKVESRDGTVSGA
Summary of the method: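 CYP3A4 activity was followed with a P450-Glo proluciferin substrate. Test compounds in DMSO were preincubated 10 min; NADPH regeneration then ran 1 h, and light output was read 20 min after detection reagent.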
Potency is read from the fitted curve at half-maximal effect.

SMILES | Potency | activity change, negative = inhibition
COC(=O)c1ccc(I)cc1S(=O)(=O)NC(=O)Nc1nc(C)nc(OC)n1 | inactive | 
ClCCOCCOCCCl | inactive | 
CC1=CCCC(C)(C)C12CCC(C)O2 (stereo not drawn) | 79.6 µM (active) | 
Nc1cc(C(=O)O)c(O)c(S(=O)(=O)O)c1 | inactive | 
O=C1C(O)=C(O)C(=O)C(O)=C1O | inactive | 
CCOCC(O)COc1ccc(NC(=O)CC[S+](C)C)cc1 (stereo not drawn) | inactive | 
C=CC(=O)OCCOCCOC(=O)C=C | inactive | 
COS(=O)(=O)C(F)(F)F | inactive | 
CC(C)(O)c1ccc(CNC(=O)c2cccnc2Oc2ccc(F)cc2)cc1 | 31.7 µM (active) | 
CC1=CC[C@H](C(C)C)C=C1 | 28.3 µM (active) | 
CCN(CC)CCNC(=O)c1cc(Br)c(N)cc1OC | inactive | 
CCCn1cnc2c1c(=O)n(CCCCC(C)=O)c(=O)n2C | inactive | 
Cc1ncc(CO)c(C=O)c1O | inactive | 
CCCCOC(=O)CCCCCCCC(=O)OCCCC | inactive | 
O=C(O)c1ccco1 | inactive | 
COc1ccc(S(=O)(=O)N2C(=O)[C@@](c3ccccc3OC)(N3C[C@H](O)C[C@H]3C(=O)N(C)C)c3cc(Cl)ccc32)c(OC)c1 | 0.0894 µM (active) | 
Cc1cccc(C)c1NC(=O)CN(CC(=O)O)CC(=O)O | inactive | 
O=C(O)c1nc(Cl)c(Cl)c(Cl)c1Cl | inactive | 
CCOC(=O)c1cccnc1 | inactive | 
CN(C)c1ccc(/C=C/c2ccc([N+](=O)[O-])cc2)cc1 |  | 3.87% [at 10.5 µM]
O=S(c1cc(Cl)cc(Cl)c1O)c1cc(Cl)cc(Cl)c1O | inactive | 
COCC(C)OC(C)=O (stereo not drawn) | inactive | 
CN(C)CCN(Cc1ccccc1)c1ccccn1 | inactive | 

Reference: PubChem BioAssay (Tox21)
